# Calls of active or inactive are those of the source.
# Assays:
# [1] = binders of probe aFSTL3 on microarray, primary screen, stem cell growth factor project, biochemical, small-molecule microarray, fluorescence 635/667 (AID 1064); details: higher = more signal;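 also: measures binding of the biotinylated anti-FSTL3 antibody to printed compounds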
# [2] = binders from COS7 lysate, DM2A8 probe, primary screen, torsin A project, cell lysate, small-molecule microarray, fluorescence 635/667 (AID 1065); details: higher = more signal, COS7 lysate expressing mutant human TOR1A
# [3] = binders of probe aFGF2 on microarray, primary screen, stem cell growth factor project, biochemical, small-molecule microarray, fluorescence 635/667 (AID 1067); details: higher = more signal;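 also: measures binding of biotinylated aFGF2 protein to printed compounds on slides; z-score merges feature fluorescence and signal-to-noise across triplicate slides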
# [4] = binders of probe aFGF10 on microarray, primary screen, stem cell growth factor project, biochemical, small-molecule microarray, fluorescence 635/667 (AID 1071); details: higher = more signal;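 also: score merges 667 nm spot intensity and signal to noise from triplicate slides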
# [5] = target: Neurogenic locus notch homolog protein 2 (Homo sapiens) (UniProt Q04721); assay: Notch2 binders on small-molecule microarrays, primary screen, biochemical, small-molecule microarray, 635 nm fluorescence, stem cell growth factors (AID 1073); details: Notch2 binding, higher = more signal
# [6] = target: Pro-neuregulin-1, membrane-bound isoform (Homo sapiens) (UniProt Q02297); assay: NRG1 binders on small-molecule microarrays, primary screen, psychiatric disease protein project, biochemical, small-molecule microarray, fluorescence 635/667 (AID 1075); details: NRG1 binding, 635 nm fluorescence, higher = more signal;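 also: score combines 667 nm spot fluorescence with signal to noise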
# [7] = tested on: Neuregulin-1 EGF-like domain; assay: binders of neuregulin-1 EGF-like domain, primary screen, biochemical, small-molecule microarray, 635 nm fluorescence (AID 1081); details: small-molecule microarray binding, higher = more signal;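 also: binding of the protein to compounds printed on small-molecule microarray slides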
# [8] = FRG1 promoter luciferase signal modulators, primary screen, FRG1 inhibition for FSHD, cell-based, C2C12 myotubes, firefly/Renilla luciferase, luminescence (AID 1084); details: higher = more signal, called active from +8 up or from −8 down
# [9] = binders of probe aFST on microarray, primary screen, stem cell growth factor project, biochemical, small-molecule microarray, fluorescence 635/667 (AID 1086); details: higher = more signal;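 also: score merges 667 nm fluorescence with signal-to-noise of each printed compound spot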
# [10] = binders of probe aHhip on microarray, primary screen, stem cell growth factor project, biochemical, small-molecule microarray, fluorescence 635/667 (AID 1087); details: higher = more signal;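 also: score merges spot fluorescence at 667nm with spot signal to noise ratio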
# [11] = tested on: PRMT1 (protein arginine N-methyltransferase 1); assay: PRMT1 binders on small-molecule microarrays, primary screen, biochemical, small-molecule microarray, 635 nm fluorescence (AID 1088); details: small-molecule microarray binding, higher = more signal;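 also: binding of Prmt1 protein to compounds spotted on small-molecule microarray slides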
# [12] = yeast growth modulation, basal conditions, primary screen, YJM789 clinical isolate, OD600, 24 h (AID 1089);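 also: growth of clinical yeast isolate S. cerevisiae YJM 789 seeded 1000 cells per well; test concentration not given here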; details: S. cerevisiae YJM789 growth, higher = more signal, called active from +8 up or from −8 down
# [13] = fission yeast growth modulation, primary screen, strain 972, OD600, 24 h, no modulator (AID 1090);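 also: basal condition with compound alone and no growth modifier present; test concentration not given here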; details: S. pombe 972 growth, higher = more signal, called active from +8 up or from −8 down
# [14] = S. cerevisiae growth modulation with rapamycin, primary screen, strain BY4716, OD600, 96 h (AID 1091); details: higher = more signal, called active from +8 up or from −8 down; also: test concentration not given here
# [15] = target: Torsin-1A-interacting protein 2 (Homo sapiens) (UniProt Q8NFQ8); assay: LULL1 binders on small-molecule microarray, primary screen, cell lysate, human LULL1 lysate, 635/667 nm fluorescence (AID 1092); details: hLULL1 lysate binding, 635 nm fluorescence, higher = more signal;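 also: probe is lysate of COS7 cells overexpressing human LULL1; score merges per-feature 667 nm fluorescence with signal-to-noise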
# [16] = E. coli growth modulation, two-sided OD650, primary screen, E. coli filamentation project, strain DRC41, 24 h (AID 1093); details: OD650, 24 h, higher = more signal, called active from +8 up or from −8 down;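 also: MC1000 strain lacking acrAB efflux and sulA so SOS filamentation is blocked; test concentration not given here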
# [17] = small-molecule microarray binders of probe aLefty2, primary screen, biochemical, biotinylated probe, 635/667 nm fluorescence (AID 1094); details: higher = more signal;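 also: score merges spot fluorescence near 667 nm with spot signal-to-noise ratio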
# [18] = tested on: Noggin (protein binding on small-molecule microarray); assay: Noggin binders on small-molecule microarray, primary screen, biochemical, 635/667 nm fluorescence (AID 1095); details: 635 nm fluorescence, higher = more signal;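 also: score merges 667 nm feature fluorescence with signal to noise over triplicate slides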
# [19] = target: Neurogenic locus notch homolog protein 3 (Homo sapiens) (UniProt Q9UM47); assay: NOTCH3 binders on small-molecule microarray, primary screen, biochemical, 635/667 nm fluorescence (AID 1096); details: NOTCH3 binding, 635 nm fluorescence, higher = more signal
# [20] = small-molecule microarray binders of probe aEGFR, primary screen, biochemical, biotinylated probe, 635/667 nm fluorescence (AID 1097); details: higher = more signal;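 also: probe is a biotinylated anti-EGFR antibody binding compounds printed on slides; score combines fluorescence near 667 nm and signal to noise of each spot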
# Chain of Neurogenic locus notch homolog protein 2 (Homo sapiens) (Q04721 whole entry, looked up, canonical isoform): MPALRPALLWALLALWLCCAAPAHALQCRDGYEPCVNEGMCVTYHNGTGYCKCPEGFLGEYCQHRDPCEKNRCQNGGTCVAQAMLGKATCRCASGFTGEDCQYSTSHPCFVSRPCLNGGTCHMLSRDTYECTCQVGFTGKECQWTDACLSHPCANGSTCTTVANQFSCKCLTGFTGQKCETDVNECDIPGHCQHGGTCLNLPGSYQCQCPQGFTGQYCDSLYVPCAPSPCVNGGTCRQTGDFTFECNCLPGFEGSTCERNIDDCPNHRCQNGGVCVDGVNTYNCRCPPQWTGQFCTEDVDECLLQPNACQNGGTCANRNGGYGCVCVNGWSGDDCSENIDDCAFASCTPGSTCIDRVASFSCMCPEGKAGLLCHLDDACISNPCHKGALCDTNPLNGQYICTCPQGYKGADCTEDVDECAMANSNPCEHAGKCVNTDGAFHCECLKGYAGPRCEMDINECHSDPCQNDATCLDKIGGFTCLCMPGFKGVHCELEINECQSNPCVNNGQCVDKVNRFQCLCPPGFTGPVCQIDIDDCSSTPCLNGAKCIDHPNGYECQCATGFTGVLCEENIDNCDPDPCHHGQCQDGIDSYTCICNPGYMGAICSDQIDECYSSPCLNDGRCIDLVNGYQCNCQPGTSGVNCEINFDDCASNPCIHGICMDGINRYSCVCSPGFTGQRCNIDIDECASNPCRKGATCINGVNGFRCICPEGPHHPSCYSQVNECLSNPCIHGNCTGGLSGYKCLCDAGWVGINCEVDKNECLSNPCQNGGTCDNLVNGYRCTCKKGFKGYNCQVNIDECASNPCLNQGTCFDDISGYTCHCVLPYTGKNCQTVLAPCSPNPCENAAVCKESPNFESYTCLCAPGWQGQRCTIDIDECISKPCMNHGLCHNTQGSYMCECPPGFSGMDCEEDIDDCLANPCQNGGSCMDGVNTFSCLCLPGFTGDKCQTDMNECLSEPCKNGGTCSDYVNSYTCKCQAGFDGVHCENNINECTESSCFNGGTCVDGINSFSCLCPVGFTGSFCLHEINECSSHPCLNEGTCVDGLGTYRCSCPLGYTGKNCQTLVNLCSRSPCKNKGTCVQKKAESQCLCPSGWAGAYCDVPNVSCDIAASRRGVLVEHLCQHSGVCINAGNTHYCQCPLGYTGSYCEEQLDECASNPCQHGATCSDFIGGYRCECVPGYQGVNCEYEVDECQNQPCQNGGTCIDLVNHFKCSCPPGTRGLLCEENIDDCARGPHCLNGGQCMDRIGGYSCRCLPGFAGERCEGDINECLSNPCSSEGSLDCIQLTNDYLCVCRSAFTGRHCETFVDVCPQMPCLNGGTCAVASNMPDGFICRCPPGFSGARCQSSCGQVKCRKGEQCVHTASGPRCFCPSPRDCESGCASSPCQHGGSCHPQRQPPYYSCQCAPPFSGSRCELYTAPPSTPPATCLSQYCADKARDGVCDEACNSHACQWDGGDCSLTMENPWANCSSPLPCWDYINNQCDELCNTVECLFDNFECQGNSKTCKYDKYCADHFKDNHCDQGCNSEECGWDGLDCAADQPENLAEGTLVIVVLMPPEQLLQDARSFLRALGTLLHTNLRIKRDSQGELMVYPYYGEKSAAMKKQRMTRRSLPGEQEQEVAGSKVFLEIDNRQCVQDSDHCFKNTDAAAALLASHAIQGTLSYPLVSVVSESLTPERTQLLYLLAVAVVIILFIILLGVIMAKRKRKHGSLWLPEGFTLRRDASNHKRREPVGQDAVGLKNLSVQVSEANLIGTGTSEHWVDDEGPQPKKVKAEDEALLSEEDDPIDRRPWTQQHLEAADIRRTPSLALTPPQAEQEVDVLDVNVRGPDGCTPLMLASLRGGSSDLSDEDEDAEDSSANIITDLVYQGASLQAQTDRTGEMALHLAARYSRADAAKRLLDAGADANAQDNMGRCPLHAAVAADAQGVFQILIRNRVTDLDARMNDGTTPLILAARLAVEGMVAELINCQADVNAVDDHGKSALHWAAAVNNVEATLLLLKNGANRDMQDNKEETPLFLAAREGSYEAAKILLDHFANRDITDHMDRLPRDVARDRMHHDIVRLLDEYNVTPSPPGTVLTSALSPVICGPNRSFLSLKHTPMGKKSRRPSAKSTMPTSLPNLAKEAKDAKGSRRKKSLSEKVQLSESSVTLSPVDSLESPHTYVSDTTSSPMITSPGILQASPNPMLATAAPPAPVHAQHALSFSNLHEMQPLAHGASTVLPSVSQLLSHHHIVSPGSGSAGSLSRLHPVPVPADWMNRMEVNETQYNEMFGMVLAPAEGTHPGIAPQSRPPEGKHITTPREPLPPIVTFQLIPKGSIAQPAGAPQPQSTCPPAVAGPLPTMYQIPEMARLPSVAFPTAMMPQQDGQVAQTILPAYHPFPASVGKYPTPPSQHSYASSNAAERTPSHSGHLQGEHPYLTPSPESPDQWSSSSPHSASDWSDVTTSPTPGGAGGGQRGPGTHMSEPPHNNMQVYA
# Chain of Pro-neuregulin-1, membrane-bound isoform (Homo sapiens) (Q02297 whole entry, looked up, the tested form may be a part, canonical isoform): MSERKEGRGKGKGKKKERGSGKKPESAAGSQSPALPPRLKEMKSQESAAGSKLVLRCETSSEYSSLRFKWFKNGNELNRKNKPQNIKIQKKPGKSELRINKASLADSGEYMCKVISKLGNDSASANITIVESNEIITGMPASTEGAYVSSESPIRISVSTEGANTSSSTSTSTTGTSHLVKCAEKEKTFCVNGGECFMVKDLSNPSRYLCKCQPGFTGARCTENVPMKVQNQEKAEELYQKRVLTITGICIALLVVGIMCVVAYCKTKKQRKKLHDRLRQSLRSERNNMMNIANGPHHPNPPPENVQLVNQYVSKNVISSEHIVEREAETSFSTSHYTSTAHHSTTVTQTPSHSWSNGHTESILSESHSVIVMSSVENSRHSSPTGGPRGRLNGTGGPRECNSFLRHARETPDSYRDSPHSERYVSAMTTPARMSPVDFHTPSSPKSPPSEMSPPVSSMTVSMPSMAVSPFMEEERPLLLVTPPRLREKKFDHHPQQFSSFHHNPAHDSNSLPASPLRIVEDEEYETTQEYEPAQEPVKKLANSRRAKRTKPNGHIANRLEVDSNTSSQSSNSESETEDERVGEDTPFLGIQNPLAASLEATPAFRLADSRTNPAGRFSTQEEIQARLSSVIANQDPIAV
# Chain of Torsin-1A-interacting protein 2 (Homo sapiens) (Q8NFQ8 whole entry, looked up): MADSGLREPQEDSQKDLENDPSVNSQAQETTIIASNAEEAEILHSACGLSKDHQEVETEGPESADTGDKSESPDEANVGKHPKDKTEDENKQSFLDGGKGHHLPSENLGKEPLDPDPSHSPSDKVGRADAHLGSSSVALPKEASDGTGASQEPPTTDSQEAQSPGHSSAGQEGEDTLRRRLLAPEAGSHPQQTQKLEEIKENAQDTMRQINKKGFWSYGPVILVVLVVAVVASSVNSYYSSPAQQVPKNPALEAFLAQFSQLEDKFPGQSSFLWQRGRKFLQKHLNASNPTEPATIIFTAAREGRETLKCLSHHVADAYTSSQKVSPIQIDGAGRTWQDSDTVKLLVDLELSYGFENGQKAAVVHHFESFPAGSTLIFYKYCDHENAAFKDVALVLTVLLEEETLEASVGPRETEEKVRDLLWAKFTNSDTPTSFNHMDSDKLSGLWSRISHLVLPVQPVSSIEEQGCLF
SMILES,composite z-score [1],composite z-score [2],composite z-score [3],composite z-score [4],composite z-score [5],composite z-score [6],composite z-score [7],z-score [8],composite z-score [9],composite z-score [10],composite z-score [11],z-score [12],z-score [13],z-score [14],composite z-score [15],z-score [16],composite z-score [17],composite z-score [18],composite z-score [19],composite z-score [20]
CC[C@H]1C2=C3C(CC[C@H]4C(OCc5ccc(F)cc5C(F)(F)F)OC[C@](C)([C@@H]34)N(C(=O)OC(C)(C)C)C2)C(COC(C)=O)C1COC(C)=O (stereo not given in full),-0.187,-0.25,0.0311,0.54,1.54,1,1.2,1.48 (inactive),1.43,0.104,0.454,-0.284 (inactive),0.387 (inactive),1.46 (inactive),2.89,-1.31 (inactive),0.0909,0.539,1.13,0.0507
CCCC[C@@H](O)C1=C(C)Cn2c(=O)n(-c3ccccc3)c(=O)n2[C@H]1CO,-0.571,-0.0827,-0.092,0.361,-0.362,-0.773,-0.151,-0.755 (inactive),-0.378,0.0053,-0.23,-1.43 (inactive),-1.39 (inactive),-0.846 (inactive),-0.249,2.53 (inactive),-0.218,-0.0422,-0.839,-0.0517
CCOC(=O)C[C@H]1[C@H](OC(=O)c2cc3ccccc3oc2=O)[C@@H](NC(=O)Cc2ccc(OC)cc2)c2cc(OCCCO)ccc2N1C(=O)Cc1ccc(OC)cc1,-0.545,0.58,-0.125,0.527,0.791,0.185,0.507,-1.39 (inactive),1.43,-0.179,0.638,-0.903 (inactive),-1.04 (inactive),-1.79 (inactive),1.65,1.52 (inactive),-0.058,0.534,0.91,-0.0313
COc1cccc(C)c1NC(=O)O[C@H]1[C@H](OC(=O)Nc2ccccc2-c2ccccc2)[C@@H](OC(=O)Nc2ccccc2-c2ccccc2)[C@@H](OC)O[C@@H]1CO,-0.182,0.968,0.141,1.17,1.61,1.74,1.38,0.945 (inactive),1.64,0.053,1.53,3.84 (inactive),2.59 (inactive),3.5 (inactive),3.54,-0.692 (inactive),0.0426,1.36,0.542,0.0059
C=C(COC)/C(=C/C[C@@H](OC(=O)c1ccncc1)c1ccccc1OCCO)c1cnc2ccccc2c1,-0.421,0.749,-0.085,0.922,1.58,0.495,1.17,-0.828 (inactive),0.525,-0.159,1.54,-0.564 (inactive),-1.61 (inactive),0.698 (inactive),2.03,1.1 (inactive),-0.0304,1.95,1.02,0.0533

# Source: PubChem BioAssay
